Measurements as given in PubChem BioAssay.
Values without a mark were called inactive.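 Rule for the calls: active = z-score of at least 1.8 in each of two replicates, scored against plate mean and spread of sample wells; inactive = the rest.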

test: galactose survival enhancers in mitochondrial complex I cybrids – cell-based, galactose medium, ATP luminescence, primary screen (AID 1645843); details: complex I mutant cybrid cells, 72 h, active compounds read high;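 note: positive z means more ATP and so rescue of galactose-driven cybrid death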

SMILES	z-score
Cc1cc2c(OCC(CNC(C)(C)C)OC(=O)c3ccccc3)cccc2[nH]1 (configuration not stated)	0.13
COc1ccccc1Oc1c(NS(=O)(=O)c2ccc(C(C)(C)C)cc2)nc(-c2ncccn2)nc1OCCO	0.365
CC1(C)CC1C(=O)NC(=CCCCCSCC(N)C(=O)O)C(=O)O (configuration not stated)	0.555
COc1ccc(-c2cc(=S)ss2)cc1	0.675
CN1CCN(C2=Nc3ccccc3Sc3ccc(Cl)cc32)CC1	-0.54
O=C(O)Cc1sc(-c2ccccc2)nc1-c1ccc(Cl)cc1	1.28
CCCCN1C[C@H](O)[C@@H](O)[C@H](O)[C@H]1CO	0.145
